TDP1 cell CPT: qHTS for Inhibitors of human tyrosyl-DNA phosphodiesterase 1 (TDP1): qHTS in cells in presence of CPT | chicken DT40 Tdp1-/-;hTDP1 cells + 20 nM CPT, ATP luminescence, 48 h | Potency, µM (top dose mostly 46.2 µM), for the others: top-dose activity change, negative = growth inhibition, most hits filed as inhibitors | 12% of 420,000 active; further: nearly all actives have a fitted effect of over 55% in size
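Chicken DT40 Tdp1-/- cells stably complemented with human TDP1 were seeded at 400 cells/well in medium containing 20 nM camptothecin, exposed to pin-transferred compounds, and grown at 37 °C for at least 48 hr. Viability was read as ATP luminescence.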
TDP1 cell noCPT: qHTS for Inhibitors of human tyrosyl-DNA phosphodiesterase 1 (TDP1): qHTS in cells in absence of CPT. DT40 Tdp1-/- hTDP1 cells, no CPT, ATP luminescence, 48 h. Potency, µM (highest dose often 46.2 µM), without a hit: top-dose activity change, negative = growth inhibition, hits mostly inhibitors. 15% of 420,000 active. AID 686978, 2013; further: nearly all actives have a fitted effect of over 55% in size
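Cells were dispensed at 400 per well, compounds added by pin tool, plates incubated ≥48 hr at 37 °C, then CellTiter-Glo added for 30 min at room temperature before luminescence reading. Line: DT40 Tdp1-/- complemented with hTDP1; camptothecin omitted.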
KAT2A inh: qHTS Assay for Inhibitors of GCN5L2; Histone acetyltransferase KAT2A (Homo sapiens), Q92830; GCN5L2 HAT assay, ThioGlo1 CoA-SH fluorescence; Potency, µM (doses to about 58.9 µM), inactives show at the top dose activity change, negative = inhibition, actives largely listed as inhibitors; 0.21% of 390,000 active
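Preincubate 20nM GCN5L2 with compound 15 min, RT → add 50uM ThioGlo1 + 75uM H3(1-25) + 70uM acetyl-CoA → read fluorescence 0 and 20 min. Primary qHTS; fluorescent artifacts likely.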
TDP1 inh: qHTS Assay for Inhibitors of Tyrosyl-DNA Phosphodiesterase (TDP1); recombinant TDP1, AlphaScreen DNA substrate cleavage; Tyrosyl-DNA phosphodiesterase 1 (Homo sapiens), Q9NUW8; AID 485290, 2010; Potency, µM (top dose mostly 130 µM), inactives show at the highest dose activity change, negative = inhibition, actives largely listed as inhibitors; 0.28% of 350,000 active; further: nearly all actives have a fitted effect of over 40% in size
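Steps: enzyme plus compound, 15 min RT; add biotin/phosphotyrosine-FITC oligonucleotide (15 nM final), react 5 min; add donor/acceptor beads (10 ug/ml final), 10 min; read AlphaScreen. Tdp1 at 1 nM final.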
VDR inhibitor: Inhibitors of the vitamin D receptor (VDR): qHTS | Vitamin D3 receptor (Homo sapiens), P11473 | 0.93% of 400,000 active | Potency, µM, inactives show max response, negative = inhibition, most hits filed as inhibitors | VDR-SRC2-3 peptide fluorescence polarization, 2 h
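Compounds are added to VDR with labelled SRC2-3 coactivator peptide and held 2 h at room temperature. Inhibition of the VDR–peptide interaction is then read as a change in fluorescence polarization.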
PLK1 PBD block: qHTS for Inhibitors of PLK1-PDB (polo-like kinase 1 - polo-box domain): Primary Screen | Serine/threonine-protein kinase PLK1 (Homo sapiens), P53350 | Plk1 PBD binding of FITC phosphopeptide, fluorescence polarization | Potency, µM, inactives show max response, negative = inhibition, actives largely listed as inhibitors | 2.8% of 360,000 active; further: series mostly up to about 57 µM; nearly all actives have a fitted effect of over 65% in size
Target sequence (P53350 whole entry, looked up, the tested form may be a part): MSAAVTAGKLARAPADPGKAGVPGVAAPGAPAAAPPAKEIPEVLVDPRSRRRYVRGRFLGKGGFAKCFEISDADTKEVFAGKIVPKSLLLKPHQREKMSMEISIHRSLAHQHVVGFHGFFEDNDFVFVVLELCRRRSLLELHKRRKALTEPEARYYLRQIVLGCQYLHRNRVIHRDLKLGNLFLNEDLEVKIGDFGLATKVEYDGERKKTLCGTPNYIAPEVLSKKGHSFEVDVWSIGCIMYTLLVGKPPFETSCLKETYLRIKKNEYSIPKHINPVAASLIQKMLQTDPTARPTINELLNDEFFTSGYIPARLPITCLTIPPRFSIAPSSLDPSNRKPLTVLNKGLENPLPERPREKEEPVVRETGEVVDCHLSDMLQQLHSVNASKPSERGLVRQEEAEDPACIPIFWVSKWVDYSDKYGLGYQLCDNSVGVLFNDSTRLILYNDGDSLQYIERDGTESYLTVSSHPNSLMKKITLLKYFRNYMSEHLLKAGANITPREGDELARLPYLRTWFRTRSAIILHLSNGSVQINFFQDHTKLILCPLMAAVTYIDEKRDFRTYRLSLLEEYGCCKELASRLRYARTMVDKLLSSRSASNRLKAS
The depositor's hits bear a star; ? = inconclusive; · = no result shown; [ ] = remark or other dose. Sampled rows, rich in hits. Any-hit rate of the full collection: about 18%. The call rests on the fitted dose curve; in most records, active means well fitted curve in the direction sought with a large enough effect; inconclusive means small, poorly fitted or top-dose-only effect, or another doubt; inactive means no such curve, though single readings can be large; an effect the other way counts as inactive or inconclusive. On the % scale 0 is the no-effect control and ±100 the full control effect; potency means the concentration at half of the fitted maximal effect.

SMILES	TDP1 cell CPT	TDP1 cell noCPT	KAT2A inh	TDP1 inh	VDR inhibitor	PLK1 PBD block
CCc1cccc(NS(=O)(=O)c2ccc(-n3cccn3)cc2)c1	16µM*	21µM*	-9%	6%	-19%	30µM*
COc1cccc(CNC(=O)c2c3c(nc4ccccc24)C(=O)N(C2CCCCC2)C3)c1	13µM*	21µM*	-7%	7%	11%	·
c1ccc(CCN(Cc2ccccc2)C2CCN(C3CCCC3)CC2)cc1	1%	-26%	-6%	-3%	-8%	-9%
Cc1cccc(N2CCN(C(=O)Cn3ncc4c3-c3cc(C)ccc3OC4)CC2C)c1 (configuration not stated)	23µM*	23µM*	-6%	3%	-19%	·
CCN(CC)C(=O)C1=C(C)N(CCCN2CCCC2=O)C(=O)C(CC(=O)NCc2ccco2)C1 (configuration not stated)	2%	-16%	·	·	·	-4%
CCCCOc1ccccc1NC(=O)c1ccc(=O)[nH]c1	-11%	-4%	-1%	0%	-21%	30µM*
CCOC(=O)c1c(NC(=O)CSc2nnc(C)s2)sc2c1CCCCC2	?	?	-28%	1%	-24%	0%
CCOC(=O)Cc1csc(-n2sc3ccccc3c2=O)n1	5.2µM*	12µM*	-16%[0.501 µM]	7%	16µM*	3µM*
CC(=O)c1ccc(OC(C)C)c(CSC(=N)N)c1	23µM*	?	-4%	0%	29%	-6%
COc1ccc(OC)c(CCNC(=O)c2c3c(nc4ccccc24)C(=O)N(C2CCCCC2)C3)c1	?	18µM*	0%	10%	11%	·
Cc1cccc(C)c1NC(=O)c1c(-c2ccccc2)noc1C	-26%	-8%	-3%	0%	2%	2%
CCN(CCCNC(=O)c1nn(-c2ccc(OC)c(Cl)c2)c(=O)c2c1c1ccccc1n2C)c1ccccc1	-8%	-9%	-9%	-9%	11%	·
CC(=O)c1ccc(NC(=O)c2cc(-c3ccc(Cl)c(Cl)c3)on2)cc1	-5%	19%	7%	0%	-2%	·
Cc1ccc(C2(c3ccc(C)cc3)CC2C(=O)Nc2ccc([N+](=O)[O-])cc2O)cc1 (configuration not stated)	3.7µM*	2.6µM*	-28%	9%	4%	-2%
COc1cccc(/C=C/c2nc3ccccc3nc2/C=C/c2cccc(OC)c2OC)c1OC	8.9µM*	2.8µM*	·	·	·	·
O=c1o[nH]c(-c2ccccc2)c1-c1ccccc1	-10%	-28%	·	·	2%	-11%
COc1ccc(C2=CC(c3ccccc3Cl)n3nc(-c4ccc(C)cc4)nc3N2)cc1 (configuration not stated)	?	?	-4%	5%	-14%	·
Cc1ccccc1C(=O)Nc1ccc(NC(=O)c2cccs2)cc1	12%	-2%	1%	-3%[12.3 µM]	-3%	·
Cc1cc(C)c(C(=O)Nc2ccc(Br)c(C(F)(F)F)c2)c(C)c1	16µM*	12µM*	-14%	-4%	-13%	1%
CC(=O)c1c(C)n(CC(=O)NCc2ccc3c(c2)OCO3)c2ccccc12	13µM*	14µM*	1%	4%	-9%	-7%
CSc1ncc(Cl)c(C(=O)N(Cc2ccc(C(C)C)cc2)C2CCS(=O)(=O)C2)n1 (configuration not stated)	?	?	-11%	0%	3%	·
O=C(NCCNC(=O)c1ccccc1Br)c1cccnc1	6%	8%	?	2%	10%	-9%
CCn1c(SCc2c(F)cccc2Cl)nc(=O)c2c(C(=O)OC)cc(C3CC3)nc21	-8%	?	-22%	8%	4%	·
COC(=O)c1[nH]c2ccc(F)cc2c1NC(=O)Nc1ccc(OC)cc1	?	6.5µM*	-2%	-5%	-5%	-4%
O=C(NCC(c1cccs1)N1CCOCC1)c1cnc(Cl)c(Cl)c1 (configuration not stated)	?	?	0%	1%	3%	-11%

Source: PubChem
